According to PubChem BioAssay AID1159580 (chemical genetic matrix, 2015):
Out of some 5,500 compounds screened, about 2,000 (36%) were called active. Another 18% or so got no clear call; they are omitted. Rule as the data show it: active = normalized growth mostly below about 0.91 (no sharp cut-off); inconclusive = no clear call, values can overlap the other calls; inactive = mostly above about 0.92. The list shows a part of the results.

Assay: chemical genetic growth profiling, strain panel (AID 1159580);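 also: tested at 20 µM; growth read once vehicle control cultures reached saturation at 30 °C; 1 = growth at the plate median or of vehicle wells; lower values mean less growth of the strain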
Conditions: growth OD
[1] = S. cerevisiae deletion strains, locus YGR078C, strain PAC10, hits give low values
[2] = S. cerevisiae deletion strains, locus YNL128W, strain TEP1, hits give low values
[3] = S. cerevisiae deletion strains, locus YNL322C, strain KRE1, hits give low values
[4] = S. cerevisiae deletion strains, locus YHR030C, strain SLT2, hits give low values
[5] = S. cerevisiae deletion strains, locus YJL095W, strain BCK1, hits give low values

Measured: normalized growth

C[N+]1(C)CCc2cc3c(cc2[C@H]1[C@@H]1OC(=O)c2c1ccc1c2OCO1)OCO3
inactive: S. cerevisiae deletion strains, locus YAL040C, strain CLN3, hits give low values 0.982 | S. cerevisiae deletion strains, locus YDR150W, strain NUM1, hits give low values 0.997 | S. cerevisiae deletion strains, locus YER002W, strain NOP16, hits give low values 0.991 | [1] 1.01 | [2] 1 | S. cerevisiae deletion strains, locus YNL153C, strain GIM3, hits give low values 0.998 | S. cerevisiae deletion strains, locus YNL175C, strain NOP13, hits give low values 0.987 | S. cerevisiae deletion strains, locus YNL197C, strain WHI3, hits give low values 1.05 | S. cerevisiae deletion strains, locus YNL224C, strain SQS1, hits give low values 0.994 | [3] 1.01 | S. cerevisiae deletion strains, locus YOR083W, strain WHI5 (second series), hits give low values 1 | S. cerevisiae deletion strains, locus YPL055C, strain LGE1, hits give low values 1.01

CCCCCCCCCCCC(=O)OCC(COP(=O)(O)OCC(O)COP(=O)(O)OCC(COC(=O)CCCCCCCCCCC)OC(=O)CCCCCCCCCCC)OC(=O)CCCCCCCCCCC (centres undefined)
active: S. cerevisiae deletion strains, locus YDL035C, strain GPR1, hits give low values 0.663 | S. cerevisiae deletion strains, locus YDL074C, strain BRE1, hits give low values 0.72 | S. cerevisiae deletion strains, locus YDL101C, strain DUN1, hits give low values 0.839 | S. cerevisiae deletion strains, locus YDR162C, strain NBP2, hits give low values 0.55 | S. cerevisiae deletion strains, locus YEL061C, strain CIN8, hits give low values 0.861 | S. cerevisiae deletion strains, locus YGL086W, strain mad1, hits give low values 0.927 | S. cerevisiae deletion strains, locus YGL248W, strain PDE1, hits give low values 0.876 | S. cerevisiae deletion strains, locus YGR229C, strain SMI1, hits give low values 0.181 | S. cerevisiae deletion strains, locus YHR129C, strain ARP1, hits give low values 0.902 | S. cerevisiae deletion strains, locus YIL066C, strain RNR3, hits give low values 0.633 | S. cerevisiae deletion strains, locus YIL073C, strain SPO22, hits give low values 0.524 | S. cerevisiae deletion strains, locus YJL187C, strain SWE1 (second series), hits give low values 0.703 | S. cerevisiae deletion strains, locus YJR043C, strain POL32, hits give low values 0.632 | S. cerevisiae deletion strains, locus YKL190W, strain CNB1, hits give low values 0.682 | S. cerevisiae deletion strains, locus YLR039C, strain RIC1, hits give low values 0.671 | S. cerevisiae deletion strains, locus YLR058C, strain SHM2, hits give low values 0.811 | S. cerevisiae deletion strains, locus YLR342W, strain FKS1 (second series), hits give low values 0.549 | S. cerevisiae deletion strains, locus YLR418C, strain cdc73, hits give low values 0.765 | S. cerevisiae deletion strains, locus YML016C, strain PPZ1, hits give low values 0.792 | S. cerevisiae deletion strains, locus YMR307W, strain GAS1, hits give low values 0.475 | [2] 0.589 | [3] 0.715 | S. cerevisiae deletion strains, locus YOL006C, strain TOP1, hits give low values 0.29 | S. cerevisiae deletion strains, locus YOR061W, strain CKA2, hits give low values 0.803 | S. cerevisiae strains, strain wild type, hits give low values 0.56
inactive: S. cerevisiae deletion strains, locus YBR021W, strain FUR4, hits give low values 0.99 | S. cerevisiae deletion strains, locus YBR229C, strain ROT2, hits give low values 0.967 | S. cerevisiae deletion strains, locus YCL029C, strain bik1, hits give low values 1.01 | S. cerevisiae deletion strains, locus YDL185W, strain tfp1, hits give low values 0.981 | S. cerevisiae deletion strains, locus YDL192W, strain arf1, hits give low values 0.972 | S. cerevisiae deletion strains, locus YDR101C, strain arx1, hits give low values 1.03 | S. cerevisiae deletion strains, locus YDR318W, strain mcm21, hits give low values 1 | S. cerevisiae deletion strains, locus YDR388W, hits give low values 1.01 | S. cerevisiae deletion strains, locus YDR502C, strain sam2, hits give low values 0.978 | S. cerevisiae deletion strains, locus YER110C, hits give low values 1.03 | S. cerevisiae deletion strains, locus YER155C, strain BEM2, hits give low values 1.02 | S. cerevisiae deletion strains, locus YER167W, strain BCK2, hits give low values 0.953 | S. cerevisiae deletion strains, locus YGL078C, strain dbp3, hits give low values 1.02 | [1] 0.879 | S. cerevisiae deletion strains, locus YGR135W, strain pre9, hits give low values 0.923 | S. cerevisiae deletion strains, locus YGR252W, strain gcn5, hits give low values 0.887 | [4] 0.965 | S. cerevisiae deletion strains, locus YHR079C, strain IRE1 (second series), hits give low values 1.04 | S. cerevisiae deletion strains, locus YHR094C, strain hxt1, hits give low values 1.03 | S. cerevisiae deletion strains, locus YHR200W, strain rpn10, hits give low values 0.995 | S. cerevisiae deletion strains, locus YIL125W, strain kgd1, hits give low values 1.03 | S. cerevisiae deletion strains, locus YIR030C, strain dcg1, hits give low values 1.03 | [5] 0.816 | S. cerevisiae deletion strains, locus YJL134W, strain LCB3, hits give low values 0.975 | S. cerevisiae deletion strains, locus YJL168C, strain set2, hits give low values 1 | S. cerevisiae deletion strains, locus YKL009W, strain mrt4, hits give low values 1.09 | S. cerevisiae deletion strains, locus YKL068W, hits give low values 1.03 | S. cerevisiae deletion strains, locus YKL085W, strain MDH1 (second series), hits give low values 1.01 | S. cerevisiae deletion strains, locus YKL085W, strain MDH1, hits give low values 1.01 | S. cerevisiae deletion strains, locus YKR001C, strain vps1, hits give low values 0.986 | S. cerevisiae deletion strains, locus YLR102C, strain apc9, hits give low values 1.02 | S. cerevisiae deletion strains, locus YLR262C, strain YPT6, hits give low values 0.798 | S. cerevisiae deletion strains, locus YLR268W, strain sec22, hits give low values 0.937 | S. cerevisiae deletion strains, locus YLR330W, strain CHS5, hits give low values 0.964 | S. cerevisiae deletion strains, locus YLR371W, strain rom2, hits give low values 0.971 | S. cerevisiae deletion strains, locus YML032C, strain rad52, hits give low values 1.03 | S. cerevisiae deletion strains, locus YML124C, strain tub3, hits give low values 1.02 | S. cerevisiae deletion strains, locus YMR078C, strain ctf18, hits give low values 1.02 | S. cerevisiae deletion strains, locus YMR223W, strain ubp8, hits give low values 0.962 | S. cerevisiae deletion strains, locus YMR263W, strain SAP30, hits give low values 0.923 | S. cerevisiae deletion strains, locus YNL067W, strain RPL9B, hits give low values 0.891 | S. cerevisiae deletion strains, locus YNL233W, strain BNI4, hits give low values 0.91 | S. cerevisiae deletion strains, locus YNL250W, strain rad50, hits give low values 1.02 | S. cerevisiae deletion strains, locus YNL271C, strain bni1, hits give low values 1 | S. cerevisiae deletion strains, locus YNL298W, strain CLA4, hits give low values 1.01 | S. cerevisiae deletion strains, locus YNL307C, strain MCK1, hits give low values 1.02 | S. cerevisiae deletion strains, locus YNR052C, strain pop2, hits give low values 0.975 | S. cerevisiae deletion strains, locus YOL012C, strain htz1 0.377 | S. cerevisiae deletion strains, locus YOL147C, strain pex11, hits give low values 1.02 | S. cerevisiae deletion strains, locus YOR069W, strain VPS5, hits give low values 0.951 | S. cerevisiae deletion strains, locus YOR136W, strain idh2, hits give low values 1.01 | S. cerevisiae deletion strains, locus YOR144C, strain elg1, hits give low values 1.01 | S. cerevisiae deletion strains, locus YOR184W, strain ser1, hits give low values 0.926 | S. cerevisiae deletion strains, locus YOR316C, strain cot1, hits give low values 1.02 | S. cerevisiae deletion strains, locus YPR119W, strain clb2, hits give low values 1.03 | S. cerevisiae deletion strains, locus YPR141C, strain kar3, hits give low values 1.02 | S. cerevisiae deletion strains, locus YPR163C, strain tif3, hits give low values 1.02 | S. cerevisiae deletion strains, locus YPR167C, strain met16, hits give low values 1.02 | S. cerevisiae deletion strains, strain wtn01, hits give low values 0.947

CCCCCCCCCCCCCCCC(=O)OCC(O)CO (centres undefined)
inactive: [4] 1 | S. cerevisiae deletion strains, locus YHR079C, strain IRE1, hits give low values 0.99 | [5] 0.967 | S. cerevisiae deletion strains, locus YJR066W, strain TOR1, hits give low values 0.936 | S. cerevisiae deletion strains, locus YLR113W, strain HOG1, hits give low values 1 | S. cerevisiae deletion strains, locus YNL183C, strain NPR1, hits give low values 0.93 | S. cerevisiae deletion strains, locus YOR231W, strain MKK1, hits give low values 1.01 | S. cerevisiae deletion strains, locus YPL256C, strain CLN2, hits give low values 1.02
